High-throughput results deposited in PubChem BioAssay by National Center for Advancing Translational Sciences (NCATS).
ELG1 DNA repair: ELG1-dependent DNA repair inhibition; Potency, µM (series often up to 46.1 µM), actives largely listed as inhibitors; HEK293T ELG1-luciferase reporter, luminescence, 16 h; DNA damage induced by 5-fluorouridine; 2.3% of 330,000 active; also: nearly all actives have a fitted effect of over 55% in size
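Reporter activity after DNA damage by 5-fluorouridine is monitored. Compound-treated cells incubate 16 hr at 37 °C, then ONE-Glo is added for 30 min before luminescence reading.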
Coupling enz: inhibits coupling enzyme system, counter-screen for aldolase hits. coupling enzyme system counterscreen, AmpLite Red fluorescence. activity change, negative = inhibition, % at 58.2 µM, hits read low. 0.67% of 290,000 active. AID 2472; in the data active = activity change below about -30%
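Activity here indicates interference with the coupling reaction, not aldolase inhibition. Compounds at 57.5 uM final met coupling enzymes for 10 min at RT; substrate and AmpLite Red detection followed, with a 525/598 nm fluorescence read after 20 min.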
Sfp inh: Sfp phosphopantetheinyl transferase inhibition; Potency, µM, hits mostly inhibitors; Biochemical Sfp PPTase activity, qHTS; 3.5% of 310,000 active; Q9F4F7; AID 1490;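 also: the enzyme is Sfp with the accession as filed and its product quenches rhodamine fluorescence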
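Compounds were incubated with enzyme (final 15 nM) for 15 min at room temperature before substrate addition started the reaction. Fluorescence at 525 nm excitation, 598 nm emission was recorded immediately and after 30 minutes.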
Giardia kill: Giardia lamblia killing; activity change, % at 7.66 µM, hits read low; AID 540267; Giardia lamblia trophozoite viability; 0.15% of 340,000 active; in the data active = activity change below about -80%; inconclusive = between about -30% and that limit;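 also: parasites exposed to compound for two days anaerobically before the ATP read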
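Anaerobic 48 hrs incubation at 37 deg C of 100 trophozoites/well with test compounds; ATPLite 1-Step luminescence, 15-30 min RT, reports cellular ATP as viability.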
Large screens that a line does not name were inactive; ! = repeats disagree. An excerpt weighted towards active compounds, which were near 5.5% of everything screened. Unless noted, calls follow the shape of the dose curve; as a rule, active = well fitted curve in the direction sought with a large enough effect; inconclusive = small, poorly fitted or top-dose-only effect, or another doubt; inactive = no such curve, though single readings can be large; an effect the other way counts as inactive or inconclusive.

CC(C)CC(=O)Nc1ccc(C(=O)CN2CCN(c3ccc(O)cc3)CC2)cc1	ELG1 DNA repair inconclusive, Sfp inh 56µM
CN(C)CCCn1c(=S)[nH]c2sc3c(c2c1=O)CCCC3	Sfp inh 79µM
O=C(Nc1ccc2oc(=O)ccc2c1)c1ccc(-c2ccccc2[N+](=O)[O-])o1	ELG1 DNA repair inconclusive
Oc1cccc(/C=N/N2CCCCC2)c1O	ELG1 DNA repair inconclusive
O=C(Nc1cccs1)Nc1ccccc1Cl	Sfp inh 45µM
O=c1cc(CSc2nnc(Nc3ccccc3F)s2)nc2sccn12	none
CCc1ccc(-c2cc(C)no2)cc1S(=O)(=O)N1CCN(c2ccccc2)CC1	none (no result: Coupling enz)
O=C(CSc1ncn[nH]1)CSc1ncn[nH]1	Sfp inh 50µM
COc1ccc(C(=O)NC2CCN(CC(=O)Nc3c(C)cccc3C)CC2)cc1OC	none
Cc1cccc(-n2c(C)n[nH]c2=S)c1	none
CC(C)(C)NC[C@H](O)COc1cccc2c1CCC(=O)N2	none (no result: ELG1 DNA repair, Giardia kill)
Nc1nc(NCCO)nc(N2CCCCCC2)c1[N+](=O)[O-]	none
CC1(CCc2ccccc2)NC(=S)N(c2ccccc2)N1 (stereo not given)	Sfp inh 44.7µM
Fc1ccccc1/C=N/n1c(COc2ccccc2)n[nH]c1=S	Sfp inh 56µM
Cc1ccccc1CN(C)C(=O)COC(=O)c1ccc2[nH]c(C)c(C)c2c1	ELG1 DNA repair 25.9µM (no result: Coupling enz, Sfp inh)
Cc1cc(NC2=CC(=O)C(=O)c3ccccc32)no1	none (no result: ELG1 DNA repair, Coupling enz, Sfp inh)
CCOC(=O)C1=C(Cc2ccc(C)cc2)C(=O)c2ccccc2C1=O	ELG1 DNA repair inconclusive, Coupling enz -47, Sfp inh 7.9µM (no result: Giardia kill)
Cc1ccc(S(=O)(=O)N2CCCCC2C)cc1[N+](=O)[O-] (stereo not given)	ELG1 DNA repair inconclusive
CCOC(=O)C(Sc1nn(C)c(=S)s1)C(C)=O (stereo not given)	Sfp inh 50µM
O=P(O)(O)OC1[C@H](O)[C@H](OP(=O)(O)O)C(OP(=O)(O)O)[C@H](OP(=O)(O)O)[C@H]1O (stereo not given in full)	none (no result: ELG1 DNA repair, Giardia kill)
Cc1ccc(N2C(=O)C3C4C=CC(CNC(=S)Nc5cccc(Cl)c5)(O4)C3C2=O)cc1 (stereo not given)	Sfp inh 35µM
CCNc1ncc2nc(-c3cccs3)c(=O)n(CCc3ccccc3)c2n1	none (no result: ELG1 DNA repair, Giardia kill)
CCN(CC)C(=O)c1sc2nc(-c3cccs3)cc(-c3ccc(Cl)cc3)c2c1N	ELG1 DNA repair inconclusive, Sfp inh 79µM
O=C(c1ccccc1)c1ccc(OCC(O)CNCc2ccc(F)cc2)cc1 (stereo not given)	none
CCOc1ccc(CCNC(=O)c2cccc(NC3=NC4CS(=O)(=O)CC4S3)c2)cc1 (stereo not given)	none
COc1cc(/C=C2/SC(N)=NC2=O)ccc1Oc1ccc([N+](=O)[O-])cc1[N+](=O)[O-]	none
O=C(O)c1cc(=O)c2ccccc2[nH]1	none
CCN1CCN(C(=O)/C=C/c2ccc(C)o2)CC1	ELG1 DNA repair inconclusive, Sfp inh 40µM
CN(C)CC(C(=O)c1ccccc1)c1ccccc1 (stereo not given)	ELG1 DNA repair 16µM, Giardia kill inconclusive
COc1cc(NC(=S)NCc2ccco2)cc(OC)c1OC	none
COc1cc2c(cc1O)CCN(C(=O)CSc1nncn1C)[C@@H]2C	none (no result: Coupling enz, Sfp inh)
Cc1sc2ncnc(N3CCN(S(=O)(=O)c4ccc(F)cc4)CC3)c2c1C	ELG1 DNA repair inconclusive
O=C(Nc1sc2c(c1C(=O)O)CCC2)C(=O)N1CCOCC1	Sfp inh 79µM (no result: Coupling enz)
CCC(=O)c1ccc(OCC(=O)OCC(=O)NCC2CCCCC2)cc1	none (no result: Coupling enz, Sfp inh)
CCOC(=O)C1=C(CSc2nc(-c3ccccc3)ccc2C#N)OC(N)=C(C#N)C1c1cccnc1 (stereo not given)	ELG1 DNA repair inconclusive, Sfp inh 56µM
C=CCSc1nc2ccccc2n2cnnc12	none
CN1CCN(C(=O)c2cnn3c(C(F)(F)F)cc(-c4ccc5c(c4)OCO5)nc23)CC1	ELG1 DNA repair 5.8µM
Cc1cc(/C=C2\NC(=S)N(C)C2=O)ccc1N1CCCC1	none
CC(=O)Nc1ccc(C2=NN(Cc3nnc(-c4ccccc4)o3)C(=O)SC2)cc1	ELG1 DNA repair 16µM
COc1ccc(Nc2nc(CN3CCOCC3)nc3sc4c(c23)CCC(C)C4)cc1OC (stereo not given)	ELG1 DNA repair 6.5µM (no result: Giardia kill)
CCOC(=O)CN1C(=O)N[C@@H](c2ccccc2)[C@H](C(C)=O)[C@H]1C	none (no result: ELG1 DNA repair)
COc1cc(C(=O)NC(=S)Nc2ccc([N+](=O)[O-])cc2)cc(OC)c1OC	Sfp inh 45µM
CC(=O)C(C)Oc1ccc2c3c(c(=O)oc2c1)CCCCC3 (stereo not given)	ELG1 DNA repair inconclusive, Sfp inh 70.8µM
COc1ccc2c(c1)c(CC(=O)Nc1nnc(C3CC3)s1)c(C)n2C(=O)c1ccc(Cl)cc1	ELG1 DNA repair 5.8µM, Sfp inh inconclusive
CC(C)[C@H](NS(=O)(=O)c1ccc2c(c1)OCCO2)C(=O)OCC(=O)Nc1ccccc1Cl	none
COC(=O)[C@@]1(Cc2ccc(OC)cc2)[C@H]2c3cc(C(=O)N4CCCC4)n(Cc4nc5ccccc5[nH]4)c3C[C@H]2CN1C(=O)c1ccccc1	none (no result: ELG1 DNA repair, Giardia kill)
O=C(C[C@@H]1C/C=C\C[C@@H](Cc2ccc(F)cc2)C(=O)OC[C@H]2CCCN2C1=O)NCCO	ELG1 DNA repair inconclusive (no result: Coupling enz, Sfp inh)
CN(C)c1ccc(C(=S)NCc2ccco2)cc1	ELG1 DNA repair inconclusive, Sfp inh 14µM
Cc1noc(C)c1COC(=O)c1cccc(S(=O)(=O)N2CCOCC2)c1	none (no result: Coupling enz, Sfp inh)
Cc1ncc(CO)c2c1Oc1nc(-c3ccccc3F)nc(SCC(=O)N(C)c3ccccc3)c1C2	ELG1 DNA repair 2.9µM (no result: Coupling enz)
CC(C)(C)OC(=O)NCCCC[C@H](NC(=O)c1nc[nH]c1C(=O)NC1CCN(C(=O)OC(C)(C)C)CC1)C(=O)OC(C)(C)C	ELG1 DNA repair 16µM
CCOc1ccc(/C=N/Nc2cc(C)nc(N3CCOCC3)n2)cc1	ELG1 DNA repair inconclusive
CCOc1ccc(NC(=O)c2cc(C3CC3)nc3c2cnn3C(C)C)cc1OC	ELG1 DNA repair inconclusive (no result: Coupling enz, Sfp inh)
COc1ccc(OC)c(NC(=O)CSc2nnc(-c3ccco3)n2-c2ccccc2)c1	ELG1 DNA repair 10µM
O=C1c2ccccc2CC1Sc1nnc(-c2ccncc2)o1 (stereo not given)	none
CCN(CC)C(=O)c1nc[nH]c1C(=O)N1CCc2ccccc2C1	none (no result: Coupling enz, Sfp inh)
Clc1cc(Cl)c(OCC#CI)cc1Cl	Sfp inh 79µM (no result: ELG1 DNA repair, Coupling enz, Giardia kill)
Cc1c(Cn2ccnc2)c2ccccc2n1CCC(=O)O	none (no result: ELG1 DNA repair, Coupling enz, Giardia kill)
COc1ccc(NC(=O)c2cn(-c3ccccc3)nc2-c2cc3ccccc3o2)cc1	ELG1 DNA repair inconclusive
O=C(COC(=O)c1cc([N+](=O)[O-])ccc1N1CCOCC1)Nc1cc(F)ccc1F	ELG1 DNA repair 23µM (no result: Coupling enz, Sfp inh)
C/C(=N/Nc1nc(-c2ccccc2)cc(-c2ccc(F)cc2)n1)c1cccc(N)c1	ELG1 DNA repair 7.3µM
Nc1ncnc2c1ncn2[C@@H]1O[C@H](C(=O)N2CCN(CC(=O)Nc3cccc4c3CNC4=O)CC2)[C@@H](O)[C@H]1O	Sfp inh inconclusive (no result: ELG1 DNA repair, Giardia kill)
CCCCCc1cc(=O)oc2c(C(CCN3CCCC3)c3ccc(N(C)C)cc3)c(OC)cc(OC)c12 (stereo not given)	Sfp inh 79µM
CC(C)Cn1c(N)c(C(=O)COC(=O)c2cc(C(F)(F)F)nc3ccccc23)c(=O)n(C)c1=O	ELG1 DNA repair inconclusive
CC(C)(C)Nc1oc(-c2ccccc2)nc1-c1ccccc1	none (no result: ELG1 DNA repair, Giardia kill)
CCOc1ccc(CCNC(=O)COC(=O)/C=C/c2ccc(C)o2)cc1OCC	Sfp inh 56µM (no result: Coupling enz)
